# Laboratory results as given in PubChem BioAssay (NCI).
# Where “and” joins values, the source holds several entries; their conditions need not be identical. Equal entries are not always repeated. About 79,000 compounds went through this panel and 15% of them were active in at least one assay; those are over-represented in the sample as a whole. Calls of active or inactive are those of the source. Cut-off read from the data, not from the text of the source: active = growth inhibition above about 70%; inactive = the rest.
# Assay: NCI Yeast Anticancer Drug Screen. Data for the bub3 strain (AID 167)
# Conditions: S. cerevisiae bub3 mutant strain, at 50.0 µM (retest, dose inferred, filed as 5.0), active compounds read high
# Outline: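 Steps: expose the mutant yeast strain to compound; grow alongside vehicle-treated cultures; measure growth; express inhibition against the vehicle cultures.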
row,SMILES,growth inhibition
1,Cc1[nH]nc(-c2cccnc2)c1N=NN1CCOCC1,99% (active)
2,CC1CCC2(CC1)NC1=C(CC(C)CC1)C1=C2CC(C)CC1 (configuration not stated),17% (inactive)
3,CN(C)CC(CN1CCCC1)C(=O)c1ccccc1 (configuration not stated),39% (inactive)
4,COc1ccc(/C(Cl)=C(/c2ccc(O)cc2)c2ccc(OCCN(C)C)cc2)cc1,26% (inactive)
5,CCCCCC(Oc1ccc(Cl)cc1)C(=O)O (configuration not stated),87% (active)
6,N#CSC#CCCC#CSC#N,98% (active)
7,COc1cc2c(c(C3C(=O)N(C)c4ccc(Br)cc43)c1OC)OCO2 (configuration not stated),-1% (inactive)
8,c1ccc(-c2cc(CN3CCOCC3)c(-c3ccccc3)o2)cc1,99% (active)
9,CC(=O)Nc1c([N+](=O)[O-])cc2c3c(cccc13)C=C2,23% (inactive)
10,CCOc1nc(N)nc(C)c1N=Nc1ccc(Br)cc1,88% (active)
11,C=CC1(NC(=O)c2ccccc2)CCC(C(C)(C)C)CC1 (configuration not stated),95% (active)
12,Cc1cccc2ccc3cc(CC(=O)O)c4cccc(C)c4c3c12,99% (active)
13,CCCCSc1nc2c([nH]1)c(=S)n(C)c(=S)n2C,92% (active)
14,COC(=O)c1ccccc1CC(Cc1ccc2c(c1)CCC2)C(=O)OC (configuration not stated),27% (inactive)
15,CCC(C)Sc1nc2c([nH]1)c(=S)n(C)c(=O)n2C (configuration not stated),49% (inactive)
16,O=S(=O)(c1ccc(NC(=S)NCc2ccncc2)cc1)N1CCCCC1,-18% (inactive)

row,SMILES,growth inhibition
1,COc1ccccc1/C=C1\NC(=S)N(/C=C2\C(=O)Oc3ccccc3C2=O)C1=O,37% (inactive)
2,CC12C(=O)OC(=O)C1C1c3ccccc3C2c2ccccc21 (configuration not stated),90% (active)
3,CCOC(=O)C(F)C(Br)C(=O)OCC (configuration not stated),100% (active)
4,CCCCCCCCCCCCCCCCC/C=N\NC(=O)CCCC(=O)N/N=C/CCCCCCCCCCCCCCCCC,25% (inactive)
5,CC(C(=O)NN)C(O)C(C)(C)O (configuration not stated),1% (inactive)
6,COC(=O)C1C2CC3c4[nH]c5cc(OC)c(Br)cc5c4CCN3CC2CC(OC(=O)c2cc(OC)c(OC)c(OC)c2)C1OC (configuration not stated),87% (active)
7,CCCN(CCC)C(=S)N/N=C/c1cccc(C)n1,100% (active)
8,Cc1cccc2c1Oc1ccccc1C2N1C(=O)/C(=C/c2cccs2)SC1=S (configuration not stated),-4% (inactive)
9,COc1ccc(OC(C)=O)c2c1CCC=CC2=O,92% (active)
10,COC(=O)CSc1nc2[nH]c(SC)c(C(N)=O)c2c(=O)n1-c1ccccc1,21% (inactive)
11,O=C(Nc1ccc(Cl)c(Cl)c1Cl)Oc1c(Cl)c(Cl)c(Cl)c(Cl)c1Cl,99% (active)
12,COc1ccc(CCCC(=O)O)c2c(OC)cccc12,60% (inactive)
13,FC(F)(F)c1ccc(Nc2ccc(C(F)(F)F)cc2)cc1,99% (active)
14,O=C(c1ccccc1)C(Br)CCCC(Br)C(=O)c1ccccc1 (configuration not stated),73% (active)
15,CC1(C)c2ccccc2Cc2cc3ccccc3nc21,98% (active)
16,COc1ccc2c(c1)[n+]([O-])c(-c1ccc(Cl)c(Cl)c1)c(N)[n+]2[O-],99% (active)

# Same assay, conditions: S. cerevisiae bub3 mutant strain, at 50.0 µM, active compounds read high
row,SMILES,growth inhibition
1,Cc1[nH]nc(-c2cccnc2)c1N=NN1CCOCC1,5.35% (inactive)
2,CC1CCC2(CC1)NC1=C(CC(C)CC1)C1=C2CC(C)CC1 (configuration not stated),-4.4% (inactive)
3,CN(C)CC(CN1CCCC1)C(=O)c1ccccc1 (configuration not stated),65.5% (inactive)
4,COc1ccc(/C(Cl)=C(/c2ccc(O)cc2)c2ccc(OCCN(C)C)cc2)cc1,88.6% (active)
5,CCCCCC(Oc1ccc(Cl)cc1)C(=O)O (configuration not stated),71.5% (active)
6,N#CSC#CCCC#CSC#N,92.4% (active)
7,COc1cc2c(c(C3C(=O)N(C)c4ccc(Br)cc43)c1OC)OCO2 (configuration not stated),-1.85% (inactive)
8,c1ccc(-c2cc(CN3CCOCC3)c(-c3ccccc3)o2)cc1,55.8% (inactive)
9,CC(=O)Nc1c([N+](=O)[O-])cc2c3c(cccc13)C=C2,-17.2% (inactive)
10,CCOc1nc(N)nc(C)c1N=Nc1ccc(Br)cc1,75.9% (active)
11,C=CC1(NC(=O)c2ccccc2)CCC(C(C)(C)C)CC1 (configuration not stated),49.9% (inactive)
12,Cc1cccc2ccc3cc(CC(=O)O)c4cccc(C)c4c3c12,99.8% (active)
13,CC(=O)OC1COC(SC(=N)N)C(OC(C)=O)C1OC(C)=O (configuration not stated),1.65% (inactive) and 6.55% (inactive) and -1.75% (inactive)
14,CCCCSc1nc2c([nH]1)c(=S)n(C)c(=S)n2C,66.3% (inactive)
15,COC(=O)c1ccccc1CC(Cc1ccc2c(c1)CCC2)C(=O)OC (configuration not stated),12.3% (inactive)
16,CCC(C)Sc1nc2c([nH]1)c(=S)n(C)c(=O)n2C (configuration not stated),95.7% (active)
17,O=S(=O)(c1ccc(NC(=S)NCc2ccncc2)cc1)N1CCCCC1,9.35% (inactive)
18,Nc1ccc(S(=O)(=O)O)c2ccccc12,-1.95% (inactive) and -17.8% (inactive) and 7.6% (inactive)
19,COc1ccccc1/C=C1\NC(=S)N(/C=C2\C(=O)Oc3ccccc3C2=O)C1=O,79.1% (active)
20,CC12C(=O)OC(=O)C1C1c3ccccc3C2c2ccccc21 (configuration not stated),89.5% (active)

row,SMILES,growth inhibition
1,CSc1ccccc1C(=O)O,-30.5% (inactive) and -6.5% (inactive) and -34% (inactive)
2,CCOC(=O)C(F)C(Br)C(=O)OCC (configuration not stated),90.7% (active)
3,CCCCCCCCCCCCCCCCC/C=N\NC(=O)CCCC(=O)N/N=C/CCCCCCCCCCCCCCCCC,99.2% (active)
4,CC(C(=O)NN)C(O)C(C)(C)O (configuration not stated),-5.85% (inactive)
5,COC(=O)C1C2CC3c4[nH]c5cc(OC)c(Br)cc5c4CCN3CC2CC(OC(=O)c2cc(OC)c(OC)c(OC)c2)C1OC (configuration not stated),86.2% (active)
6,OCC(O)C(O)C(O)C(O)CNCC(O)C(O)C(O)C(O)CO (configuration not stated),13% (inactive) and 14.2% (inactive) and 3.75% (inactive)
7,CCCN(CCC)C(=S)N/N=C/c1cccc(C)n1,92.5% (active)
8,Cc1cccc2c1Oc1ccccc1C2N1C(=O)/C(=C/c2cccs2)SC1=S (configuration not stated),26.4% (inactive)
9,COc1ccc(OC(C)=O)c2c1CCC=CC2=O,65.3% (inactive)
10,Cc1ccc(S(=O)(=O)OCC(O)C(O)COS(=O)(=O)c2ccc(C)cc2)cc1 (configuration not stated),9.15% (inactive) and -12.4% (inactive) and 6.35% (inactive)
11,COC(=O)CSc1nc2[nH]c(SC)c(C(N)=O)c2c(=O)n1-c1ccccc1,7.8% (inactive)
12,NCC(=O)NC(CO)C(=O)O (configuration not stated),-24.7% (inactive) and -11.4% (inactive) and -3.6% (inactive)
13,O=C(Nc1ccc(Cl)c(Cl)c1Cl)Oc1c(Cl)c(Cl)c(Cl)c(Cl)c1Cl,98.5% (active)
14,COC1OC2COC(c3ccccc3)OC2C(O)C1O (configuration not stated),-9.35% (inactive) and -19.9% (inactive) and -17.4% (inactive)
15,COc1ccc(CCCC(=O)O)c2c(OC)cccc12,49.9% (inactive)
16,FC(F)(F)c1ccc(Nc2ccc(C(F)(F)F)cc2)cc1,99.7% (active)
17,O=C(c1ccccc1)C(Br)CCCC(Br)C(=O)c1ccccc1 (configuration not stated),97.3% (active)
18,CC1(C)c2ccccc2Cc2cc3ccccc3nc21,94% (active)
19,OC(c1ccccc1)C(O)c1ccccc1 (configuration not stated),9.4% (inactive) and 11.6% (inactive) and 15.7% (inactive)
20,COc1ccc2c(c1)[n+]([O-])c(-c1ccc(Cl)c(Cl)c1)c(N)[n+]2[O-],99.6% (active)
